The results in this text go back to PubChem BioAssay (NCI).

The panel holds about 83,000 compounds, 20% with a hit somewhere; the sample as a whole holds those more often.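 Plates (96-well) were seeded with cells, treated with compound at one concentration, and incubated for 48 hours before percent growth was determined.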 Activity calls are given as the source filed them. How the source made its calls: active means growth percent below 10; inactive means the rest.

This test relates to NCI-H322M lung. Briefly: NCI-60 one-dose screen, 48 h (100 = growth as untreated, 0 = no growth, -100 = all killed). The conditions noted are these: 10 µM unless noted.
With `CCCSc1nc(Nc2ccc(S(N)(=O)=O)cc2)c(C#N)c(-c2ccc(Cl)cc2)n1`, the growth is 21.9% (inactive).
To `CCCCSc1nc(Nc2ccc(S(N)(=O)=O)cc2)c(C#N)c(-c2ccc(Cl)cc2)n1` belongs 73.8% (inactive); to `Cn1cc(-c2cc3nc(-c4cn(C)c5ncccc45)cc(N)n3n2)c2ccccc21`, 37% (inactive).
As to `Cc1ccc(C2=NN(c3nc(-c4cc5ccccc5oc4=O)cs3)C(c3ccc(C)cc3)C2)cc1` (centres undefined), the growth is 102% (inactive).
In the case of `Cc1ccc2c(c1)nc(-c1ccccc1)n2CC(=O)N=Nc1c(O)[nH]c2ccc(Br)cc12`, the growth was -46.4% (active).
To `O=C(Cn1nc(-c2ccccc2)ccc1=O)N/N=C/c1ccc(N2CCOCC2)cc1` belongs 106% (inactive); to `O=C(NN1C(=O)/C(=C/C=C/c2ccc([N+](=O)[O-])o2)SC1=S)c1ccc(Cl)cc1`, -100% (active).
Next, `CCCCSc1nc(Nc2ccc(S(N)(=O)=O)cc2)c(C#N)c(-c2cc(OC)c(OC)c(OC)c2)n1`: 75.1% (inactive); `COc1cc2c3c(n(CCCN4CCC[C@@H]4CO)c(=O)c2cc1OC)-c1cc2c(cc1C3=O)OCO2`: -96.5% (active).
To `Cn1cc(-c2cc(N)n3nc(-c4cn(C)c5ncc(Br)cc45)cc3n2)c2cc(Br)cnc21` belongs 69.1% (inactive).
For `Cn1cc(-c2cc(N)n3nc(-c4c[nH]c5ccccc45)cc3n2)c2cccnc21`, the growth is 44.7% (inactive).
For the compound `CN(C)c1nc(NCCNS(=O)(=O)c2ccc(C3=Nc4c(N)nc(N)nc4NC(c4ccccc4)C3)cc2)nc(Nc2ccc(F)cc2)n1` (centres undefined), the growth is 58.4% (inactive).
To `COc1ccc(-c2ccc(SCC(=O)NCCc3ccc(S(N)(=O)=O)cc3)nn2)cc1` belongs 96.2% (inactive); to `O=C(CCN1C(=O)/C(=C/c2ccc(F)cc2)SC1=S)N1CCOCC1`, 80.2% (inactive).
Next, `Cc1cc2nc3c4ccccc4n(CC4=NCCN4)c3nc2cc1C`: 22.3% (inactive); `Cc1ccc(C(=O)NN2C(=O)/C(=C/C=C/c3ccc([N+](=O)[O-])o3)SC2=S)cc1`: -76.9% (active).
To `Cc1cc2nc3c([nH]c2cc1C)c1ccc(=O)cc1n3CCN(C)C` belongs 39.9% (inactive); to `N/C(=N\c1nc2ccccc2s1)NC(=O)Nc1c(Cl)cccc1Cl`, 68.2% (inactive).
As for `Brc1ccc(-c2n(Cc3ccc4ccccc4c3)c(-c3ccccc3)c(-c3ccccc3)[n+]2Cc2ccc3ccccc3c2)cc1`, the growth is -99.1% (active).
`C=C1CC[C@@H]2[C@]3(C)COC(c4cn[nH]c4-c4ccc(Br)cc4)O[C@@H]3CC[C@@]2(C)[C@@H]1C/C=C1/C(=O)OCC1O` (some centres undefined): the growth is 32% (inactive).
For the compound `COc1ccc(-c2nc3cc(C)ccc3n2CC(=O)N=Nc2c(O)[nH]c3ccc(Br)cc23)cc1`, the growth was 14.2% (inactive).
Next, `CC12CC[C@@H]3[C@]4(C)COC(c5cn[nH]c5-c5cccc(Br)c5)O[C@@H]4CC[C@@]3(C)[C@@H]1CC(C1=CCOC1=O)O2` (some centres undefined): 48.6% (inactive); `COc1c(F)ccc(C(=O)Nc2ccc3nc(NC(=O)C4CCCN(S(=O)(=O)c5ccc(C#N)cc5)C4)sc3c2)c1F` (centres undefined): 101% (inactive); `COc1ccc2c(c1)c(-c1cc3nc(-c4cn(C)c5ncccc45)cc(N)n3n1)cn2C`: -8.29% (active).
Next, `CC(=O)c1cc(C(=O)c2ccccc2)n2c1ccc1ccccc12`: 94.3% (inactive); `COc1ccc2[nH]c(=O)c(CSc3nccc(-c4ccc(OC)c(OC)c4)n3)cc2c1`: 40.6% (inactive); `COc1ccc(NC(=O)Cn2c3c(sc2=O)[C@H]2[C@@H](O)[C@@H](O)[C@H](O)[C@@H]2CS3)cc1`: 101% (inactive).
Next, `C=C1CCC2C3(C)COC(c4cccs4)OC3CCC2(C)C1CC(Sc1ccccc1)C1=CCOC1=O` (centres undefined): 94.9% (inactive); `CC1CN(c2oc(-c3ccc([N+](=O)[O-])cc3)nc2C#N)CC(C)O1` (centres undefined): 96.9% (inactive).
As to `Cc1occc1C(=O)NN1C(=O)/C(=C/C=C/c2ccc([N+](=O)[O-])o2)SC1=S`, the growth is 66.8% (inactive).
In the case of `N=C1N=C(SCc2nc3ccccc3[nH]2)NC(=O)/C1=C/c1ccc(Cl)cc1`, the growth is 103% (inactive).
To `O=C(NN1C(=O)/C(=C/C=C/c2ccc([N+](=O)[O-])o2)SC1=S)c1ccccc1O` belongs -63% (active); to `COc1ccc(-c2nc3cc(C)ccc3n2CC(=O)N=Nc2c(O)[nH]c3ccc(Cl)cc23)cc1`, 10.1% (inactive); to `COC1=C[C@]23CCC(=O)N2CCc2cc4c(cc2[C@@H]3[C@@H]1OC(=O)[C@H](C)O)OCO4`, 69.7% (inactive).
